This note sets out measurements from PubChem BioAssay (NCATS).

Molecules are shown by their SMILES. Inconclusive results are not listed. Activity calls are given as the source filed them. Calls follow the shape of the dose curve; as a rule, active = well fitted inhibition curve with a large enough effect; inconclusive = small, poorly fitted or top-dose-only effect; inactive = flat fitted curve, though single readings scatter.

What all share (test): qHTS profiling for inhibitors of Plasmodium falciparum proliferation (AID 504749); also: nearly all actives have a fitted effect of over 60% in size
Common to all, as to conditions: P. falciparum in erythrocytes, SYBR Green DNA, 72 h; series mostly up to 28.7 µM
In general terms: Quantitative high-throughput screening tests each substance at several concentrations.

The subject of one experiment is CP305. In a few lines: (§1)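 Three-day growth assay of blood-stage parasites in erythrocytes (0.3% parasitemia, 2.5% hematocrit) at 37 C, 5% CO2, quantified by SYBR Green DNA staining after overnight detergent lysis.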
Another experiment has as its system CP315. In a few lines: as §1
The subject of the next experiment is CP325. In a few lines:
as §1

The subject of the next experiment is CP329. In a few lines: as §1
Another experiment deals with DFO2036. In a few lines: as §1
The test system of a further experiment is DIV17. In a few lines:
as §1

In the next experiment the test system is DIV30. The gist of the method:
as §1

The subject of a further experiment is ECU. The gist of the method: as §1
For the next experiment, the system named is FAB9. In a few lines: as §1
The test system of another experiment is GB4. In a few lines: as §1
Another experiment relates to HB3. In a few lines:
as §1

The subject of the next experiment is ICS. The gist of the method:
as §1

The subject of the next experiment is JCK. In a few lines:
as §1

Another experiment has as its system N140. In a few lines:
as §1

The subject of a further experiment is P93_24. The gist of the method: as §1
In a further experiment the test system is P94_40. The gist of the method:
as §1

A further experiment relates to PAD. The gist of the method:
as §1

The next experiment concerns DIV14. The gist of the method:
as §1

Another experiment has as its system Dd2. The gist of the method: as §1
The next experiment has as its system CP335. The gist of the method: as §1
Potency is read from the fitted curve at half-maximal effect.

With `CC(=O)Nc1ccc(NC(=S)NC(=O)c2ccc(C(C)(C)C)cc2)cc1`, the Potency result in the experiment with CP305, in the experiment with CP315, in the experiment with CP325, with CP329, with DFO2036 and in the experiment with DIV17 was “inactive” in each case. Besides, the Potency result with DIV30, in the experiment with ECU, with FAB9, in the experiment on GB4, in the experiment on HB3 and in the experiment with JCK was “inactive” throughout. Besides, the Potency entry in the experiment with N140, with P93_24, in the experiment with P94_40 and in the experiment on PAD was “inactive” in each case. The Potency with ICS is 12.6 µM (active).

As to `Cc1c(C)c2c(c(C)c1OC(=O)CCC(=O)O)CC[C@@](C)(CCC[C@H](C)CCC[C@H](C)CCCC(C)C)O2`, the Potency entry in the experiment with CP305, in the experiment with CP315, in the experiment on CP325, in the experiment with CP329, with DFO2036 and in the experiment on DIV14 was “inactive” throughout. For the same molecule, the Potency entry in the experiment on DIV17, in the experiment on DIV30, in the experiment on ECU, with FAB9, in the experiment with GB4 and with JCK was “inactive” throughout. Also, the Potency entry in the experiment with N140, in the experiment on P93_24, with P94_40 and in the experiment on PAD was “inactive” each time. For the same molecule, the Potency in the experiment on Dd2 and with ICS was 11.2 µM (active) in each case.

For `O=C(O[C@H]1CN2CCC1CC2)N1CCc2ccccc2[C@@H]1c1ccccc1`, the Potency entry in the experiment on CP305, with CP315, in the experiment on CP325, in the experiment on CP329, in the experiment on DFO2036 and in the experiment with FAB9 was “inactive” throughout. Moreover, the Potency entry in the experiment on HB3, in the experiment on JCK, with N140, in the experiment on P94_40 and with PAD was “inactive” each time. Besides, the Potency in the experiment on DIV14 was 3.79 µM (active); in the experiment with DIV17, 4.26 µM (active); in the experiment on Dd2, 4.47 µM (active).

As for `CN(C)C(=O)CCSC(SCCC(=O)O)c1cccc(/C=C/c2ccc3ccc(Cl)cc3n2)c1` (stereo not given), the Potency result with CP305, in the experiment on CP315, with CP325, in the experiment with CP329, with FAB9 and in the experiment with JCK was “inactive” throughout. Also, the Potency in the experiment on ICS and in the experiment with PAD was 11.2 µM (active) throughout.

For the molecule `CCC(=O)c1ccc2c(c1)N(CCCN1CCN(CCO)CC1)c1ccccc1S2`, the Potency in the experiment with CP305 is 10.7 µM (active); in the experiment with CP315, 9.53 µM (active); with CP335, 6.01 µM (active); in the experiment with DFO2036 it was 8.91 µM (active); with DIV14, 9.53 µM (active); in the experiment on DIV17, 13.5 µM (active). The Potency was 13.5 µM (active) in the experiment on DIV30; 5.62 µM (active) in the experiment on Dd2; 8.91 µM (active) with ECU; 9.53 µM (active) in the experiment on GB4; 7.94 µM (active) with HB3; 5.01 µM (active) with ICS. For the same molecule, the Potency in the experiment on N140 is 8.91 µM (active); in the experiment with P93_24 it was 8.91 µM (active); with P94_40 it was 10 µM (active); in the experiment with PAD it was 8.91 µM (active). Besides, in the experiment with JCK, the Potency result is “inactive”.

In the case of `COc1ccc2nc(NC(=O)Nc3ccccc3)sc2c1`, the Potency result with CP305, in the experiment with CP315, in the experiment on CP325, in the experiment with CP335, in the experiment on DFO2036 and in the experiment with ECU was “inactive” in each case. Moreover, the Potency result with FAB9, with HB3, in the experiment on JCK, in the experiment on P93_24, in the experiment with P94_40 and in the experiment with PAD was “inactive” throughout. Further, the results for the Potency with DIV17 and in the experiment on ICS were 4.78 µM (active) and 7.94 µM (active), respectively.

For the molecule `CC[C@H]1OC(=O)[C@H](C)[C@@H](O[C@H]2C[C@@](C)(OC)[C@@H](O)[C@H](C)O2)C(C)[C@@H](O[C@@H]2O[C@H](C)C[C@H](N(C)C)[C@@H]2O)[C@](C)(OC)C[C@@H](C)C(=O)[C@H](C)[C@@H](O)[C@]1(C)O` (stereo not given in full), the Potency entry with CP305, in the experiment with CP315, with DFO2036, in the experiment on DIV14, with DIV17 and in the experiment on DIV30 was “inactive” in each case. The Potency result in the experiment with ECU, in the experiment with JCK, in the experiment on N140, in the experiment on P93_24, in the experiment with P94_40 and with PAD was “inactive” in each case. Moreover, the figures for the Potency with CP335 and in the experiment with ICS were 6.75 µM (active) and 10 µM (active), respectively.

In the case of `CC/C=C\C/C=C\C/C=C\CCCCCCCC(=O)O`, the Potency result in the experiment on CP305, in the experiment with CP315, in the experiment on CP325, in the experiment with CP329, in the experiment with DFO2036 and in the experiment with DIV17 was “inactive” each time. Besides, the Potency entry in the experiment with DIV30, in the experiment with Dd2, in the experiment with ECU, with FAB9, with GB4 and in the experiment on HB3 was “inactive” throughout. The Potency entry with JCK, with N140, in the experiment with P93_24 and in the experiment on P94_40 was “inactive” in each case.

For the molecule `CS(=O)(=O)c1ccc([C@@H](O)[C@@H](COC(=O)CN)NC(=O)C(Cl)Cl)cc1`, the Potency entry in the experiment with DIV14, with DIV17, in the experiment on DIV30, in the experiment on ECU, in the experiment on FAB9 and in the experiment with HB3 was “inactive” each time. The Potency result in the experiment with JCK, with N140 and in the experiment with PAD was “inactive” in each case. Moreover, the Potency with Dd2 was 6.31 µM (active).

Take `CCN(CC)CCCC(C)Nc1cc(/C=C/c2ccccc2Cl)nc2cc(Cl)ccc12` (stereo not given): the Potency is 0.849 µM (active) in the experiment with CP325; 6.75 µM (active) in the experiment on CP329; 2.69 µM (active) in the experiment on CP335; 1 µM (active) with DFO2036; 4.26 µM (active) in the experiment on DIV14; 4.26 µM (active) in the experiment with DIV17. Moreover, the Potency with DIV30 was 1.69 µM (active); with Dd2, 2.24 µM (active); with ECU, 2.51 µM (active); in the experiment on GB4, 4.78 µM (active); in the experiment on HB3, 2 µM (active); in the experiment on ICS, 0.398 µM (active). The Potency was 11.2 µM (active) in the experiment with JCK; 3.16 µM (active) in the experiment on N140; 2 µM (active) in the experiment with P93_24; 1.78 µM (active) in the experiment on P94_40; 1 µM (active) with PAD.

For `OCCOCCOCCO`, the Potency entry in the experiment on CP335, in the experiment on DFO2036, with Dd2, in the experiment on ECU, in the experiment on FAB9 and in the experiment with HB3 was “inactive” each time. In addition, the Potency entry in the experiment with ICS, with JCK, with N140, in the experiment on P93_24, in the experiment with P94_40 and in the experiment on PAD was “inactive” each time.

In the case of `CCCC(CCC)C(=O)OC1C[C@H]2CC[C@@H](C1)[N+]2(C)C` (stereo not given in full), the results for the Potency with ECU and in the experiment with ICS were 7.94 µM (active) and 12.6 µM (active), respectively. For the same molecule, the Potency entry in the experiment with FAB9 and with JCK was “inactive” throughout.

As to `NC(N)=NCC1COc2ccccc2O1` (stereo not given), the Potency result with CP315, in the experiment with DIV14, in the experiment with DIV30, in the experiment with ECU, in the experiment on FAB9 and with JCK was “inactive” each time. Besides, the Potency result in the experiment with N140, with P94_40 and in the experiment on PAD was “inactive” each time.

Consider `C=CC[C@@H]1/C=C(\C)C[C@H](C)C[C@H](OC)[C@H]2O[C@@](O)(C(=O)C(=O)N3CCCC[C@H]3C(=O)O[C@H](/C(C)=C/[C@@H]3CC[C@@H](O)[C@H](OC)C3)[C@H](C)[C@@H](O)CC1=O)[C@H](C)C[C@@H]2OC`, for which the Potency with CP315 was 6.75 µM (active); in the experiment on CP325 it was 4.26 µM (active); in the experiment with CP329, 4.26 µM (active); with DFO2036, 1 µM (active); in the experiment with DIV14 it was 1.69 µM (active); in the experiment with DIV17, 1.69 µM (active). Also, the Potency was 0.849 µM (active) in the experiment on DIV30; 0.112 µM (active) with Dd2; 1.26 µM (active) with ECU; 2 µM (active) with FAB9; 3.79 µM (active) in the experiment on GB4; 1 µM (active) in the experiment with HB3. Moreover, the Potency with ICS was 0.447 µM (active); in the experiment on JCK, 3.98 µM (active); with N140 it was 0.891 µM (active); with P93_24, 2 µM (active); in the experiment with P94_40, 2 µM (active); with PAD it was 1.41 µM (active).

Regarding `O=C(OC1C[C@@H]2CC3C[C@H](C1)N2CC3=O)c1c[nH]c2ccccc12` (stereo not given in full), the Potency result in the experiment with CP315, in the experiment with CP325, in the experiment with CP329, with DFO2036, in the experiment with Dd2 and in the experiment on FAB9 was “inactive” throughout. Further, the Potency entry with HB3, with JCK, in the experiment on N140, in the experiment with P93_24 and in the experiment on P94_40 was “inactive” each time. For the same molecule, the Potency in the experiment on DIV14 was 7.57 µM (active); in the experiment on DIV17 it was 7.57 µM (active); with ICS it was 10 µM (active).

Regarding `CC[C@H]1OC(=O)[C@H](C)[C@@H](O[C@H]2C[C@@](C)(OC)[C@@H](O)[C@H](C)O2)[C@H](C)[C@@H](O[C@@H]2O[C@H](C)C[C@H](N(C)C)[C@H]2O)[C@](C)(O)C[C@@H](C)CN(C)[C@H](C)[C@@H](O)[C@]1(C)O`, the Potency with CP335 is 5.36 µM (active); in the experiment on DFO2036, 5.01 µM (active); with Dd2, 0.355 µM (active); in the experiment on GB4 it was 7.57 µM (active); in the experiment with N140, 8.91 µM (active); in the experiment with P94_40 it was 2.51 µM (active). Also, the Potency entry in the experiment on FAB9 and with JCK was “inactive” in each case.
